# Compound activity deposited in PubChem by several laboratories.
# Most compounds without a hit are left out; they make up all but 4.9% or so of the library.
# Calb FLC: C. albicans growth inhibition with fluconazole, primary screen, CaCi-2 strain, Alamar Blue fluorescence; C. albicans CaCi-2 (fluconazole-resistant clinical isolate) + fluconazole, 48 h; growth inhibition, % (test concentration not listed); hit rate 0.57% among 300,000;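 active means growth inhibition above about 58% in most replicates, limit read from the data, passing the limit was not always enough; inconclusive means exactly half the replicates above a set limit; inactive means most replicates below a set limit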;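 further: all wells also contain fluconazole at 8 µg/ml as a sub-toxic cotreatment; 0% = median of DMSO wells and 100% = median of geldanamycin control wells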
# Beta apoptosis: inhibitors of cytokine-induced beta cell apoptosis, primary screen, luminescence; INS-1E cytokine-induced death, ATP luminescence, 48 h; percent of positive-control rescue, neutral wells zero; protection from apoptosis, % (concentration not given with the values); hit rate 0.8% among 300,000; AID 435005, 2010;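 active means Every replicate reaches about 75%, or at least half do and their mean reaches it too, limit read from the data; inconclusive means At least half of replicates reach the limit but their mean does not; inactive means Under half of replicates reach the limit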;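 further: 0% = cytokine-treated negative control wells and 100% = positive control rescue; higher means more ATP so stronger rescue from cytokine killing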
# PP5 primary: PP5 phosphatase inhibitors, primary screen, biochemical, fluorescence; purified PP5c, OMFP substrate fluorescence; inhibition, % at 6.7 µM; hit rate 0.18% among 320,000; AID 1987, 2009;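 active means inhibition above the campaign's mean inhibition across all tested compounds plus 3 SD, cut at about 9.5% in these data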;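 further: 0% = DMSO only and 100% = 100 µM cantharidin control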
# PP1 counter: PP1-alpha phosphatase inhibitors, primary screen, counter-screen for PP5 inhibitor project, biochemical, fluorescence, OMFP substrate, single point; inhibition, % at 6.7 µM; Serine/threonine-protein phosphatase PP1-alpha catalytic subunit (Homo sapiens), P62136; AID 2235, 2010; purified PP1alpha; hit rate 0.9% among 320,000;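 active means inhibition above the mean inhibition of all tested compounds plus 3 SD, computed separately for each screening campaign, cut at about 15% in these data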
# Mdm2 MdmX PPI: inhibitors of human Mdm2-MdmX association, primary screen, cell-based, luminescence, split luciferase, SaOS-2, uHTS | Protein Mdm4 (Homo sapiens) + E3 ubiquitin-protein ligase Mdm2 (Homo sapiens), … | SaOS-2 split-luciferase Mdm2/MdmX complementation | inhibition, % at 8 µM | hit rate 3% among 330,000 | AID 485346, 2010;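 active means inhibition of at least 50% at 8 µM in the primary screen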
# Target sequence (O15151 whole entry, looked up): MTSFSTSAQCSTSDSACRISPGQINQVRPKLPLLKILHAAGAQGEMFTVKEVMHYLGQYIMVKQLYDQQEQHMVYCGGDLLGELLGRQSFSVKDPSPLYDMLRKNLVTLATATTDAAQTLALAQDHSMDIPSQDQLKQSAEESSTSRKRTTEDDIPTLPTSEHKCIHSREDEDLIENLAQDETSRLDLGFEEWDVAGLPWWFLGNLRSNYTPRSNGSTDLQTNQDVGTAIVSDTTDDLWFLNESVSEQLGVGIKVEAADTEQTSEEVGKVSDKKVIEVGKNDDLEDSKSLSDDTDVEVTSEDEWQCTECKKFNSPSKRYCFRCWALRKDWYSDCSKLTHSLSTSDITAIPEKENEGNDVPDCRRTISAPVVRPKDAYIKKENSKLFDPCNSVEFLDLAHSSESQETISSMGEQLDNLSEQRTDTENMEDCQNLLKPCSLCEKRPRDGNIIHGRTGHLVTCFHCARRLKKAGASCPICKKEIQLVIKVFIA
# Target sequence (Q00987 whole entry, looked up): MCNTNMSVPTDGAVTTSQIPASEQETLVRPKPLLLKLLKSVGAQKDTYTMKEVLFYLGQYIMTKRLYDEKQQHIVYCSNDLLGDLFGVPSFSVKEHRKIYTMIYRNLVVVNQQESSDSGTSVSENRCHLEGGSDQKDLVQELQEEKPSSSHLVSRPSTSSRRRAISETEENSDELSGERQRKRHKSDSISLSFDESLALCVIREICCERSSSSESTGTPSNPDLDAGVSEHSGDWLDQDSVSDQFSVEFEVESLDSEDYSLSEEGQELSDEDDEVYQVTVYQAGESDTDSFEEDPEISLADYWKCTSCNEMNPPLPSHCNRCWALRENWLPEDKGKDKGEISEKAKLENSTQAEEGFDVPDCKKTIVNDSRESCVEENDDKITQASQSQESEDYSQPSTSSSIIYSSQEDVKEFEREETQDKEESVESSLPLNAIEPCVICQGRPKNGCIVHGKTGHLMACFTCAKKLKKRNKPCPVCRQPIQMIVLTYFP
# CSC inhib: cancer stem cell viability inhibitors, primary screen, luminescence; cancer stem cell-like cells viability; inhibition, % at 7.5 µM; hit rate 1.1% among 300,000; AID 2717, 2010; in the data active means inhibition above about 75%; inconclusive means no clear call, values can overlap the other calls; tested in HMLE shEcad cells
# Mdm2 MdmX conf: Mdm2-MdmX complex disruptors, retested hits, confirmation, luminescence, single concentration | shares compounds with Mdm2 MdmX PPI | Mdm2-MdmX binding, luminescent assay | inhibition, % at 8 µM | hit rate 55% among 10,000 | AID 489028, 2010; in the data active means inhibition above about 40%
# FLuc counter: full-length luciferase signal inhibition, confirmation, counter-screen for Mdm2/MdmX interaction inhibitor project, cell-based, single concentration, SaOS-2; shares compounds with Mdm2 MdmX PPI; SaOS-2 full-length luciferase counterscreen, luminescence; inhibition, % at 8 µM; hit rate 77% among 6,200; AID 504607, 2011;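 active means mean inhibition at 8 µM reaching about 37%, which flags the compound as non-specific, limit read from the data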;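 further: p53-null SaOS-2 cells with luciferase driven by a doxycycline-inducible promoter; compound on cells about two nights before reading with doxycycline added after day one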
# Starred values were filed as active, the others as inactive; ? = inconclusive; · = no result given.
SMILES,Calb FLC,Beta apoptosis,PP5 primary,PP1 counter,Mdm2 MdmX PPI,CSC inhib,Mdm2 MdmX conf,FLuc counter
CC(=O)c1nn(-c2cccc(Br)c2)cc1C(=O)c1ccc2ccccc2c1,-8,9,-1,-4,63*,·,30,·
CC(=O)Nn1cnc2c(c1=O)C1(CCCC1)Cc1ccccc1-2,·,-11,0,0,14,-11,·,·
c1ccc(CNc2nc(-c3ccccc3)nc3ccccc23)cc1,2,·,5,8,24,38,·,·
CC1=CC(C)(C)N(S(=O)(=O)c2ccc(C)cc2)c2ccc(C)cc21,9,·,1,0,54*,·,61*,108*
COc1ccc(S(=O)(=O)N2CCN(S(=O)(=O)c3ccc4c(c3)OCCO4)CC2)cc1,-2,0,-7,-1,58*,1,15,·
OC(COc1cccc2ccccc12)CN1CCN(c2cccc(Cl)c2)CC1 (stereo not drawn),0,-3,4,-1,-7,36,·,·
O=C(NCc1ccccn1)c1ccc(NS(=O)(=O)c2cccc(Cl)c2)cc1,8,0,·,·,25,-3,·,·
CCC(=O)N1CCN(c2ccc(Cl)cc2NC(=O)c2cccc([N+](=O)[O-])c2)CC1,-1,4,-1,-2,55*,-3,6,·
COc1ccc(CNc2ncc(-c3ccc(F)cc3)n2C)c2ccccc12,-14,-2,1,5,57*,8,25,·
CCOC(=O)CN(C(=O)c1ccccc1[N+](=O)[O-])C(C)(C)C,-3,-8,1,-1,23,-7,·,·
Cc1cc(C)c(S(=O)(=O)c2ccccc2)c(OC(=O)c2c(Cl)cc(Cl)cc2Cl)n1,7,-5,3,5,52*,-4,21,·
Cc1ccc(NCc2ccc(O)c3ncccc23)cc1C,65*,4,2,3,78*,-6,64*,48*
CCN(CC)CCCCN1c2ccccc2Sc2ccccc21,9,0,2,2,59*,-6,16,·
COc1ccc(O)c(/C=C2/SC(=S)N(Cc3ccccc3)C2=O)c1,-3,-13,2,0,31,43,·,·
COc1ccc(OC)c(NC(=O)c2nc(-c3ccccc3)oc2C)c1,-6,-1,-1,-4,21,-21,·,·
COc1ccc(-c2ccccc2[C@H]2[C@@H]3C=CC[C@@H](C)[C@@H]3C(=O)N2Cc2ccccc2)cc1,·,·,·,·,69*,·,22,·
C[C@]12c3[nH]c4cc(-c5ccco5)ccc4c3CCN1C(=O)[C@@H](CC(=O)NCc1cccc(C(F)(F)F)c1)C[C@@H]2C(=O)N1CCCCC1,·,·,·,·,85*,·,-1,·
O=C(Nc1cccc(C(=O)O)c1)Nc1ccc2c(c1)OCO2,0,-4,3,-2,54*,4,63*,50*
CCc1ccc2nc(N(CCCN(C)C)C(=O)c3ccc(S(=O)(=O)N(C)C4CCCCC4)cc3)sc2c1,-4,18,-2,5,66*,52,48*,56*
CC(=O)Nc1ccc(S(=O)(=O)N2c3ccccc3C(C)=CC2(C)C)cc1,-11,22,2,0,74*,47,60*,94*
C=CCC[C@H](Cc1ccc(F)cc1)C(=O)OC[C@H](Cc1c[nH]c2ccccc12)NC(=O)[C@H](CC=C)CC(=O)N(CCO)Cc1ccccc1,·,12,·,·,90*,·,26,·
CCN(CC)CCn1c2ccccc2c2cnc(N=CN(C)C)c(C#N)c21,-11,5,0,4,-8,-4,·,·
Cc1ccc(C(C)C)c(OCC(=O)NC(=S)Nc2ccccc2N2CCOCC2)c1,·,3,-1,0,40,67,·,·
Cc1onc(C(=O)Nc2cccc(C(F)(F)F)c2)c1[N+](=O)[O-],4,·,5,0,27,·,·,·
O=C(O)c1ccccc1-c1nc(-c2ccccc2)c(-c2ccccc2)[nH]1,16,-1,3,-1,10,-2,·,·
SMILES,Calb FLC,Beta apoptosis,PP5 primary,PP1 counter,Mdm2 MdmX PPI,CSC inhib,Mdm2 MdmX conf,FLuc counter
COc1cc2c(cc1OC)CN(C(C)C(=O)N1CCc3ccccc31)CC2 (stereo not drawn),·,2,-1,-2,52*,-1,34,84*
COc1ccc(NC(=O)CSc2nc(=O)n(CCN(C)C)c3c2CCCC3)cc1OC,5,·,0,1,-5,-11,·,·
COc1ccc(C(CCNCc2ccc(N(C)C)cc2)C(C)C)cc1 (stereo not drawn),-22,37,3,-1,49,19,·,·
Cc1ccc(C(=O)/C=C/c2ccc3c(c2)OCCO3)c(O)c1,4,2,4,1,-58,34,·,·
CC[n+]1ccc(/C=C/c2c[nH]c3ccccc23)cc1,-17,73,0,-4,56*,12,20,·
COc1ccc(C2CC(C)(c3ccc(OC)cc3OC)Nc3ccccc3N2)c(OC)c1 (stereo not drawn),?,43,5,2,38,14,·,·
CCc1ccc2[nH]c3nc(N/N=C/c4ccc(O)cc4O)nnc3c2c1,?,108*,1,17*,58*,67,94*,29
CCCOC(=O)c1ccc(Oc2cn[nH]c2-c2ccc(OCC)cc2O)cc1,13,-1,5,2,21,-7,·,·
O=C(N/N=C/c1cc([N+](=O)[O-])ccc1O)c1cccc2ccccc12,39,102*,2,6,62*,11,68*,43*
O=C(Cc1ccc([N+](=O)[O-])cc1)Nc1nnc(C2CC2)s1,0,-8,0,-2,15,-5,·,·
N=c1n(CC(=O)c2cccc([N+](=O)[O-])c2)c2ccccc2n1Cc1ccccc1,-21,25,-2,3,92*,24,5,·
CCCCn1c(N)c(N(Cc2ccccc2OC)C(=O)c2sccc2C)c(=O)[nH]c1=O,6,-6,-1,3,2,2,·,·
C=CCOc1c(Cl)cc(CNc2nccs2)cc1OC,-41,-2,0,-2,19,-6,·,·
COc1ccc(C2c3ccc4ccccc4c3Oc3ncn(CCO)c(=N)c32)cc1OC (stereo not drawn),25,4,-1,1,58*,15,33,·
